PI5P4Ka inh – inhibitors of human PI5P4K alpha. P48426. 330,000 tested, 1.2% active. max response, %. PI5P4Kalpha enzyme, ADP-Glo luminescence, 60 min; stronger effect = lower value; active means max response of -50% or lower; inconclusive means between -30% and -50%; inactive means -30% or higher; further: value at the top dose of about 77 µM
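PI5P4Kalpha ADP-Glo assay; 5 microM ATP final; 60 min RT reaction; HEPES pH 7.4/EGTA/CHAPS, 5% DMSO; controls lacking substrate or enzyme; luminescent end-point.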
PLK1 PBD inh – inhibitors of human PLK1 polo-box domain binding | Plk1 PBD binding of FITC phosphopeptide, fluorescence polarization | 360,000 tested, 2.8% active | AID 720504 | P53350 | Potency, µM, actives largely listed as inhibitors; further: series mostly up to about 57 µM; nearly all actives have a fitted effect of over 65% in size
Target sequence (P53350 whole entry, looked up, the tested form may be a part): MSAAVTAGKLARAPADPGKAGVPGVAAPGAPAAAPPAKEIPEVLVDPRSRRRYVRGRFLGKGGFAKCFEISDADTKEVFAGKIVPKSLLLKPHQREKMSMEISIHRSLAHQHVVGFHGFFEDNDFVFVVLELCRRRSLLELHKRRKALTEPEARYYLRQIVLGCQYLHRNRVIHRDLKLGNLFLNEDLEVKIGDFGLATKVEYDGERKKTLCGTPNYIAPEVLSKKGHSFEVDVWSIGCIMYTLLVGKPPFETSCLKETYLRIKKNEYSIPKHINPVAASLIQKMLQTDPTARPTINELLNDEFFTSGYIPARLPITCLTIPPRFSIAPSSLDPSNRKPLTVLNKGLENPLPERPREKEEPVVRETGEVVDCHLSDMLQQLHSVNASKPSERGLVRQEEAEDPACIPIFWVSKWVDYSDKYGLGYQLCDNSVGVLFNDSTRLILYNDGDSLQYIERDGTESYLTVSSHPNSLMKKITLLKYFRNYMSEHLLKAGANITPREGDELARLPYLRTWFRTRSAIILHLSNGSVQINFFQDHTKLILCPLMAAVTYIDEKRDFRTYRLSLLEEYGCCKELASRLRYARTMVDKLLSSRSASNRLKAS
USP2a block – inhibitors of human ubiquitin-specific protease USP2a. Potency, µM (top dose mostly 38.3 µM), most hits filed as inhibitors. 330,000 tested, 0.01% active. AID 463254. USP2 core, Ub-CHOP2 coupled fluorogenic reporter, 485/531
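Deubiquitinase activity read as fluorescence (485/531 nm) after Ub-CHOP2 cleavage activates the enterokinase reporter on its substrate; USP2 core 10nM, Ub-CHOP2 and substrate 25nM each, 30min compound preincubation then 60min RT; data normalized to NEM, curves fitted.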
USP1-UAF1 inh – USP1/UAF1 (human) deubiquitinase inhibition. AID 743255. 390,000 tested, 0.23% active. O94782. recombinant USP1/UAF1, Ub-Rhodamine cleavage fluorescence. Potency, µM (doses to about 57.1 µM), most hits filed as inhibitors; further: nearly all actives have a fitted effect of over 60% in size
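High-throughput fluorogenic screen: 1nM USP1/UAF1 complex, Ub-Rho substrate 150nM final, 50mM HEPES pH 7.8 with 0.5mM EDTA, 0.1 mg/ml BSA, 1mM TCEP and 0.01% Tween-20.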
WRN helicase inh – inhibitors of human WRN helicase; Potency, µM (highest dose often 114 µM), most hits filed as inhibitors; WRN helicase unwinding, fluorescent forked duplex, kinetic; 360,000 tested, 0.46% active; AID 651768; Q14191; further: nearly all actives have a fitted effect of over 55% in size
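Kinetic fluorescence helicase assay: unwinding of a quenched forked DNA duplex (100 nM final) with 2 mM ATP final raises red fluorescence (525/598 nm). Compounds sat 15 min at room temperature with 20 nM WRN beforehand.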
A number is an active result; [ ] = remark or other dose. An excerpt weighted towards active compounds, which were near 3.3% of everything screened. Unless noted, the call rests on the fitted dose curve; in most records, active means well fitted curve in the direction sought with a large enough effect; inconclusive means small, poorly fitted or top-dose-only effect, or another doubt; inactive means no such curve, though single readings can be large; an effect the other way counts as inactive or inconclusive.

Results for O=C(NC1CCCCC1)C(c1cccnc1)N(CCc1ccccc1)C(=O)Cc1cccs1 (stereo unspecified) ?
PI5P4Ka inh: inactive; PLK1 PBD inh: 26.7µM; USP2a block: inactive; USP1-UAF1 inh: inactive; WRN helicase inh: inactive

Results for O=c1[nH][nH]c2c1[C@@H](c1ccc(F)cc1)O[C@H](C1CCCCC1)C2 ?
PI5P4Ka inh: inactive; PLK1 PBD inh: inactive; WRN helicase inh: inactive

Results for N#C/C(=C\c1cc(O)c(O)c(O)c1)C(N)=O ?
PI5P4Ka inh: -76.5; PLK1 PBD inh: inactive; USP2a block: inactive; USP1-UAF1 inh: inactive; WRN helicase inh: inactive

Results for CSc1nnc(Cn2c(=O)sc3ccccc32)n1-c1ccccc1C ?
PI5P4Ka inh: inactive; PLK1 PBD inh: 19µM; USP1-UAF1 inh: inactive; WRN helicase inh: inactive

How did Cc1ccc(S(=O)(=O)N2[C@@H](c3cccc(Cl)c3)C(C(=O)O)=CC[C@H]2c2cccc(Cl)c2)cc1 do in these assays?
PI5P4Ka inh: inactive; PLK1 PBD inh: 26.7µM; USP2a block: inactive; USP1-UAF1 inh: inactive; WRN helicase inh: inactive

How did CCOc1ccc(CNC(=O)c2cc3c(=O)n(Cc4cccs4)ccc3nc2C)cc1 do in these assays?
USP1-UAF1 inh: inactive

What do the screens show for `CCc1ccc(N=C2NC(=O)/C(=C/c3cc(OC)c(O)c(OC)c3)S2)cc1`?
PI5P4Ka inh: -54; PLK1 PBD inh: inactive; USP2a block: inactive; USP1-UAF1 inh: inactive; WRN helicase inh: inactive

How did Cc1ccccc1NC(=O)CN1C(=O)COc2ccc(Cl)cc21 do in these assays?
PI5P4Ka inh: inactive; PLK1 PBD inh: 23.8µM; USP2a block: inactive; USP1-UAF1 inh: inactive; WRN helicase inh: inactive

Results for O=C(c1cc(O)c(O)c([N+](=O)[O-])c1)c1ccccc1F ?
PI5P4Ka inh: -66; PLK1 PBD inh: inactive; USP2a block: inactive; USP1-UAF1 inh: inactive; WRN helicase inh: inconclusive

What do the screens show for `N=C1/C(=C\c2ccc(OC(=O)c3ccccc3)cc2)C(=O)N=C2SC(N3CCOCC3)=NN12`?
PI5P4Ka inh: inconclusive; PLK1 PBD inh: 24µM; USP2a block: inactive; USP1-UAF1 inh: inactive; WRN helicase inh: inactive[11.6 µM]

What do the screens show for `COc1ccc(CCN(C)Cc2cccc3ccccc23)cc1OC`?
PI5P4Ka inh: inactive; PLK1 PBD inh: inactive; USP2a block: inactive; USP1-UAF1 inh: inactive; WRN helicase inh: inactive

Results for CCOc1ccc(S(=O)(=O)NNC(=S)Nc2ccc(Br)cc2)cc1 ?
PI5P4Ka inh: inactive; PLK1 PBD inh: inactive; USP2a block: inactive; USP1-UAF1 inh: inactive; WRN helicase inh: inactive

How did CCCCCn1nc(-c2ccccc2)c2nc3ccccc3nc21 do in these assays?
PI5P4Ka inh: inactive; PLK1 PBD inh: 21µM; USP2a block: inactive; USP1-UAF1 inh: inconclusive; WRN helicase inh: inactive

What do the screens show for `COc1cc(/C=C/C(=O)Nc2nnc(CC(C)C)s2)cc(OC)c1OC`?
PI5P4Ka inh: inactive; PLK1 PBD inh: inactive; USP2a block: inactive; USP1-UAF1 inh: inactive; WRN helicase inh: inactive

How did O=C(Nc1ccc(S(=O)(=O)N2CCCCC2)cc1)c1ccccc1Cl do in these assays?
PI5P4Ka inh: inactive; PLK1 PBD inh: 29.9µM; USP2a block: inactive; USP1-UAF1 inh: inactive; WRN helicase inh: inactive

Results for Cc1ccc(C(C)C)c(OCC(=O)Nc2ccc(S(=O)(=O)Nc3onc(C)c3C)cc2)c1 ?
USP1-UAF1 inh: inactive

How did CCC(C(=O)N1CCN(c2ccccc2F)CC1)n1nc(C)c2sc3ccccc3c2c1=O (stereo unspecified) do in these assays?
USP1-UAF1 inh: inactive

Results for COc1ccc(Cl)cc1NC(=O)CSc1nc2c(oc3ccccc32)c(=O)n1Cc1ccco1 ?
USP1-UAF1 inh: inactive

How did Cc1ccc(-n2nc(C(=O)N3CCC(C)CC3)c(=O)n(C)c2=O)cc1 do in these assays?
USP1-UAF1 inh: inactive

What do the screens show for `Cc1cccc(N2CCN(C(=O)Cn3c(=O)c4cccn4c4ccc(F)cc43)CC2C)c1` (stereo unspecified)?
USP1-UAF1 inh: inactive

What do the screens show for `COc1cc(OC)c(Cl)cc1N`?
PI5P4Ka inh: inactive; PLK1 PBD inh: 6.7µM; USP2a block: inactive; USP1-UAF1 inh: inactive; WRN helicase inh: inactive

How did Cc1cc(/C=c2\sc3nc4ccccc4n3c2=O)c(C)n1-c1ccc(C(=O)O)cc1 do in these assays?
PI5P4Ka inh: inactive; PLK1 PBD inh: 21µM; USP2a block: inactive; USP1-UAF1 inh: inactive; WRN helicase inh: inconclusive

What do the screens show for `Cc1ccccc1OCC(=O)NC(=S)Nc1ccc2c3c(cccc13)CC2`?
PI5P4Ka inh: inactive; PLK1 PBD inh: 3µM; USP2a block: inactive; USP1-UAF1 inh: inactive; WRN helicase inh: inactive

Bioassay records (PubChem)
